From the supplement of paper PMC3334620
The full ranking holds about 33,000 sequences; the median of “E-score (-0.5 to 0.5)” is about -8e-05, and the highest 2% start at about 0.23. The list comes from a sample in which the highest values are over-represented; it also holds similar and randomly drawn sequences.

The sequences below were run against T1, Nrg2 (UniProt P38082) (assay: PBM E-score (8-mer binding enrichment) (E-score (-0.5 to 0.5)); higher = stronger / more preferred TF binding). Details: protein concentration: 100 nM; construct: GST-full length.
T1 sequence: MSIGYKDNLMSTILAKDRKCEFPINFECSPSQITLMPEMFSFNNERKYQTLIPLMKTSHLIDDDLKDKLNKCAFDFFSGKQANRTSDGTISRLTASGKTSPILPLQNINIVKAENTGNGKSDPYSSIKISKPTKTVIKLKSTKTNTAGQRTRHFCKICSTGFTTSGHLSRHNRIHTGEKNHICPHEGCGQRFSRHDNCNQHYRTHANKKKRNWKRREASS
Experimental: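 Universal 'all 10-mer' protein binding microarrays (Agilent AMADID 015681) probed with GST-tagged S. cerevisiae TFs (full-length or DBD) made by in vitro transcription/translation (PURExpress), about 100-200 nM. Bound TF was detected with fluorescent anti-GST. Each ungapped 8-mer (which stands for itself and its reverse complement) is scored by the PBM enrichment score (E-score), a modified Wilcoxon-Mann-Whitney statistic from -0.5 to +0.5, computed with the Universal PBM Analysis Suite. Scale: above 0.35 generally sequence-specific binding.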

Sequence	PBM E-score
ACAAAACA	0.119
TAAGTGAA	0.0844
GCGACCAA	0.248
AACGCAGA	-0.0108
ATAAAAAA	0.0337
CAACCCTA	0.0574
TCGTGAGA	-0.0385
TGGATAAA	0.0491
TACCACAA	0.0795
AATATAGG	0.229
ATGAGCAA	0.121
CAAAGAAA	0.0775
AACTTATT	0.256
GGCCCTTA	0.185
AGGCTTGC	-0.173
GGGACCTA	0.245
CAAGACCG	-0.00525
ATTCGCGC	0.159
CATACTAG	0.248
ATATACTA	0.307
GGCGAAGA	-0.0414
ACCCGCGA	0.174
AGCTAGCC	-0.0348
CTGCTCGA	0.073
GGGGCCCA	0.117

Sequence	PBM E-score
AATTGAGA	0.0993
ACCCGCGG	0.275
GTATGACA	-0.0684
ATGTTCTC	-0.0462
ACCCTGTA	0.347
GTCCGCGA	-0.0693
GGAGACCC	0.076
ACACCGAC	-0.151
ATTATTTA	0.173
CGAGTTCC	0.0649
CGCCGTGC	0.0708
AGAACCTC	-0.232
ATACAGGA	-0.00019
CCGGGAAC	-0.00517
ATAATCAG	0.0745
ATGTCGAC	0.254
TAACAATA	0.132
AAAAATGA	0.0139
CCAAGAGA	-0.14
AAAACGCC	0.0808
CACAAAAA	0.131
AAAGCAAA	0.102
TATCCCAA	-0.005
TACTAAAA	0.0854
GCCCCCTA	-0.212

Sequence	PBM E-score
CAGGCGCC	0.0447
GCATAATA	0.201
ATTAGTGC	0.23
AAGGGCCG	-0.0822
TACAAATA	0.0774
CGATTCGA	0.27
GTATGGTA	0.158
CGTCCGAG	0.0587
CCTGACTA	0.172
ACGCCCCA	0.179
GGATCTGA	-0.0992
CCATGCAA	0.247
ACTCAGGA	-0.067
GATTTCGA	0.00717
TCCGGTAA	-0.0902
GACAACTA	0.158
AATGGAAG	0.0112
CATATTAA	0.129
AGGGTCGC	0.243
CTAAAAGA	-0.198
ACGTGGCT	-0.0848
GAATTTGC	0.172
AAGGCCCA	-0.13
GACAAAAC	0.274
TGACATCA	0.232

Sequence	PBM E-score
CTGCGATC	0.0398
AAAAACCA	0.112
ACTACGTA	0.0132
AAAAGCGG	-0.12
GATCTTCA	0.0364
CCCTGAGA	0.235
AATCGCAC	-0.165
CGTAATAG	-0.00104
ACCTGTGC	-0.0445
CCAATACG	-0.165
CTCCTGAC	0.0802
AGGAACAC	0.131
CTGCTTTA	0.23
GACCCTCA	-0.116
CCGAACCA	-0.00203
ATATCGCA	-0.0927
AGCGGGTC	-0.21
GGGTCCAA	0.322
CTTGCAAG	0.181
GACAGGGA	0.252
AAGAATCC	0.0617
AGCTTTAC	-0.26
ACCGACAC	-0.0406
ACGAATGA	0.156
ATCCGAAT	0.251

Sequence	PBM E-score
CCAACACG	0.0552
TAATTATA	0.319
ATTGTCGG	0.247
ACGCGATA	0.0412
GCCGAGGC	0.177
AACCCCTA	0.25
CCCGACCG	-0.0769
GAATCAGA	0.23
CCCGCGGA	0.204
GAGCGCGA	0.196
ATATCTTG	0.0388
CCCTGTAA	0.294
CGATTATA	0.138
CAGGACTG	-0.241
GTGTAGTA	-0.0167
AAATTCGG	0.205
CCAGGGTA	0.304
AACACTAC	0.0505
GTAGTCTA	-0.118
GCATTAAA	0.136
AACCTGAA	-0.178
GACAAGGA	0.0442
AGGTCCAA	-0.0549
ATAACCCA	-0.0462
GACTAGGA	-0.0424

Sequence	PBM E-score
ATAATCCG	0.0659
AAAACTTA	0.0488
ATGAGCTA	0.069
AGCCTACG	0.0365
CGGGCCCC	0.119
ATACTGAC	0.146
CTCCCAAC	-0.0556
CTGCTTGA	-0.0823
AACGATGA	0.0545
AGGTAGAT	-0.104
CACTTCGA	0.0548
AATATTCA	0.144
GCAACAAA	0.176
AAGGTCCA	0.073
GGGCTGCA	0.0573
TCCCAAAA	0.0584
ATTTCCCC	0.153
CATGGGAA	0.0176
AGTAGGAA	-0.0957
CCCCCCGC	-0.359
CTGGCGCA	-0.117
CATCGAGG	0.0813
CGTCTTGC	0.0795
CGCGCGCG	0.302
ATCCTGAA	0.125

Sequence	PBM E-score
ACCCGCCG	0.201
TGGTTCAA	0.103
CAGTTTTC	0.17
ATCATAAG	-0.085
ACGACCAA	-0.12
GATAAATA	0.262
CAACCCTG	0.252
CAGGGGTA	0.166
CGGCTTGA	-0.0482
ATCGTGAA	-0.0316
GAGGGATA	-0.145
GCAGGGAA	0.238
GCGGCCCA	-0.0651
AAGATCGT	0.0712
AGACCAAT	-0.00568
AGCGTTAC	-0.146
AACAGTGA	-0.0365
GGTTATGA	-0.0752
CGCCCCCA	-0.194
ACTTGGAG	-0.108
AATCAACA	0.239
CGAACAAG	0.165
